Screening data from PubChem.
RTF Ca sens inh: cardiac RTF calcium sensitivity inhibitors, primary screen, biochemical, IANBD-TnC fluorescence, EC70 calcium; Troponin I, cardiac muscle (Homo sapiens) + Troponin T, cardiac muscle (Homo sapiens) + …; IANBD-labeled cardiac RTF, Ca2+ fluorescence; inhibition, % at 7.15 µM; hit rate 0.12% among 340,000;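 active = inhibition above the mean inhibition of all tested compounds plus 3 SD, cut at about 17% in these data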;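 note: assay run at fixed EC70 calcium of 1.6 mM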
IDE cell activ: human IDE activators in live cells, primary screen, fluorescence polarization, HEK cells, FAbeta-B substrate. activation, % at 5.96 µM. FAbeta-B cleavage; 0% vehicle, 100% cell-free pure enzyme wells. Insulin-degrading enzyme (Homo sapiens), P14735. hit rate 0.073% among 340,000. AID 493087, 2011;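 active = activation above the mean of all tested compounds plus 3 SD, set per screening campaign, cut at about 17% in these data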
cardiac RTF act: cardiac RTF calcium sensitivity activators, primary screen, biochemical, IANBD-TnC fluorescence, EC20 calcium | Troponin I, cardiac muscle (Homo sapiens) + Troponin T, cardiac muscle (Homo sapiens) + … | IANBD-labeled TnC RTF fluorescence at EC20 calcium; 0% EC20 calcium, 100% full calcium | activation, % at 7.2 µM | hit rate 0.24% among 340,000;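 active = activation above the mean over all tested compounds plus 3 SD, cut at about 30% in these data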;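 note: rise in fluorescence read as greater calcium sensitivity of cardiac thin filaments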
IDE cell inh: human IDE inhibitors in live cells, primary screen, fluorescence polarization, HEK cells, FAbetaB substrate; inhibition, % at 5.59 µM; FAbetaB cleavage; AID 434962, 2010; hit rate 0.41% among 320,000; Insulin-degrading enzyme (Homo sapiens), P14735;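 active = percent inhibition above the average of all tested compounds plus 3 SD, set per screening campaign, cut at about 16% in these data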;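 note: IDE supplied by intact live HEK cells; FP after avidin binding of uncleaved biotin substrate so inhibition keeps polarization high; 0% = DMSO wells and 100% = 60 µM reference IDE inhibitor Ii1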
CRFR2-BP ag: agonists of CRF-BP/CRF-R2 complex, primary screen, cell-based, HEK293, calcium dye fluorescence, uHTS; activation, % at 13.2 µM; hit rate 0.46% among 350,000; calcium dye fluorescence (FLIPR); percent of saturating CRF peptide response;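 active = activation of at least 50%, plus an integration ratio under a set limit after plate pattern correction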;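 note: plate controls were neutral control wells without compound for no effect and CRF at EC100 for full effect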
CRFBP-R2 block: antagonists of CRF-BP/CRF-R2 complex, primary screen, cell-based, HEK293, calcium dye fluorescence, uHTS; hit rate 0.59% among 350,000; inhibition, % at 11.8 µM; CRF-induced calcium fluorescence;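 active = inhibition of the ligand-induced calcium signal above about 50% at the single tested concentration, limit read from the data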
IDE cell inh cf: human IDE inhibitors in live cells, confirmation, fluorescence polarization, HEK cells, FAbetaB substrate. shares compounds with IDE cell inh. FAbetaB cleavage. inhibition, % at 5.59 µM. hit rate 51% among 1,200. AID 435028, 2010;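 active = mean inhibition across triplicate wells above the cutoff set by the earlier primary insulin-degrading enzyme screen, cut at about 16% in these data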;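 note: 0% = DMSO wells and 100% = 60 µM reference IDE inhibitor Ii1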
HEK cytotox: cytotoxicity in HEK cells, cytotoxicity control for IDE inhibitor project, cell-based, luminescence | shares compounds with IDE cell inh | HEK293 cytotoxicity, ATP luminescence | inhibition, % at 5.59 µM | hit rate 28% among 1,200 | AID 449730, 2010; in the data active = inhibition above about 22%;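 note: 0% = vehicle wells and 100% = reference cytotoxic drug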
IDE FP artifact: fluorescent or optically active artefacts, dose response, artefact control for IDE inhibitor project, biochemical, fluorescence polarization. FP counterscreen for fluorescent artifacts, IDE probe project. shares compounds with IDE cell inh. 30 tested, under 10 active. IC50, µM. AID 588718, 2011; call rule not given here
* hit, by the source's call; i = inactive; . = no result shown. Shown are actives, neighbours in structure and some others; about 1.5% of the full set was active somewhere.

SMILES	RTF Ca sens inh	IDE cell activ	cardiac RTF act	IDE cell inh	CRFR2-BP ag	CRFBP-R2 block	IDE cell inh cf	HEK cytotox	others
CC(=O)c1ccc(N2CCN(C(=O)/C=C/c3ccc(S(=O)(=O)NCc4ccco4)cc3)CC2)cc1	-7.3	-13.6	-3.6	21.0*	0.0	-2.8	0.3	48.9*
Cc1ccc(O)c(C(=O)c2cc(C#N)c(=O)n(Cc3ccccc3)c2)c1	0.8	-1.5	-2.6	0.8	8.6	40.8	.	.
Cc1cccc2[nH]c3c(N4CCC5(CC4)OCCO5)ncnc3c12	-5.1	-5.5	1.9	3.4	48.5	-8.4	.	.
S=C(NCc1ccco1)N1CCN(c2nc(-c3ccc(Cl)cc3)cs2)CC1	-3.1	-14.2	0.7	21.8*	-0.4	3.4	5.2	20.5
CC(=O)NN1C(=O)/C(=C\c2ccc(C)cc2)SC1=S	2.0	-3.6	-3.0	-1.2	-0.2	-14.3	.	.
COc1ccc(OCc2cc(C(=O)N3CCSCC3)no2)c(Cl)c1	-2.4	-14.7	0.8	18.4*	-2.5	5.3	11.3	11.5
O=C1CC(=O)N(Cc2ccco2)C(=O)N1	5.1	-17.8	-9.9	21.3*	11.3	-2.2	13.3	5.4
O=C(O)c1cccc(-n2sc3ccccc3c2=O)c1	-10.6	-23.1	0.4	92.6*	-1.9	4.3	97.0*	8.3
Cc1nn(-c2ccccc2)c(Cl)c1C(=O)NCCCCNC(=O)c1c(C)nn(-c2ccccc2)c1Cl	-3.5	4.2	-0.9	3.9	-1.2	8.9	.	.
COc1cc(/C=C/C(=O)Nc2cc(C(F)(F)F)ccc2Cl)cc(OC)c1OC	-13.9	-4.5	-11.8	17.4*	0.0	6.2	3.6	16.0
CCOc1ccc(CNC(=O)C(=O)c2cn(CC(=O)N3CCOCC3)c3ccccc23)cc1OC	-4.9	3.1	1.6	-1.6	-1.6	-5.9	.	.
COc1ccc(CN(C(=O)Cn2nnc(-c3ccc(C)o3)n2)C(C(=O)NCC2CCCO2)c2ccco2)cc1 (stereo unspecified)	-18.4	-0.5	-3.4	-2.6	-1.1	-6.3	.	.
Cc1cc([N+](=O)[O-])cc(C)c1OCC(=O)N/N=C/c1ccc(OC(=O)c2ccccc2)cc1	8.4	-25.1	1.7	19.6*	0.2	-11.6	5.8	8.0
CN(Cc1ccncn1)C(=O)C1CCC(=O)N(Cc2cccc(C(F)(F)F)c2)C1 (stereo unspecified)	-1.8	-0.5	-2.2	-3.3	-3.3	18.9	.	.
Cc1cccc(C(=O)Nc2ccc(C(=O)/C=C/c3cccnc3)cc2)c1	-5.2	-36.8	1.0	19.8*	0.0	-8.7	10.4	71.2*
CCc1ccc(NC(=S)NCc2ccccc2)cc1	-4.3	8.0	4.5	1.0	-3.5	10.1	.	.
C=CCNc1nc(N2CCOCC2)c(C#N)c2c1CN(C)CC2	-8.2	-1.8	6.3	16.4*	0.1	-6.6	2.7	12.2
O=C(CC1Sc2ccccc2NC1=O)Nc1cccnc1 (stereo unspecified)	-2.3	2.8	0.4	-0.4	1.9	10.8	.	.
Cc1ccc(C(=O)CCC(=O)N2CCC(C(N)=O)CC2)s1	-3.0	3.3	1.1	-0.9	-0.8	14.5	.	.
O=C1Nc2c(Br)cccc2C1=O	-8.7	-6.7	-8.2	0.2	5.6	4.5	.	.
O=C(CCC(=O)c1ccc(Br)cc1)Nc1cccnc1	6.9	-0.3	3.6	-3.3	2.5	14.7	.	.
Clc1ccc(CNc2ccccc2NCc2ccc(Cl)nc2)cn1	-22.5	-0.2	11.1	2.2	-3.1	-8.4	.	.
O=C(NN1C(=O)/C(=C/c2cccc(O)c2)SC1=S)c1ccccc1O	3.2	4.7	-4.2	-1.3	0.3	7.8	.	.
O=C(NCc1cccs1)c1ccc(Cl)c(S(=O)(=O)N2CCOCC2)c1	.	.	.	.	-1.4	4.7	.	.
O=C(c1ccc(O)c(Cl)c1)N1CCN(S(=O)(=O)c2ccccc2)CC1	-1.8	3.7	-2.0	-0.6	0.9	-3.7	.	.
SMILES	RTF Ca sens inh	IDE cell activ	cardiac RTF act	IDE cell inh	CRFR2-BP ag	CRFBP-R2 block	IDE cell inh cf	HEK cytotox	others
CCC(C(=O)NCc1cccs1)n1nc(C)n2c(cc3occc32)c1=O (stereo unspecified)	-14.8	3.0	-2.0	3.5	-2.2	4.9	.	.
CC(=O)CC(=O)Nc1ccc2ccccc2c1	3.3	-3.0	-1.4	1.8	0.2	-6.1	.	.
S=C(NCc1ccco1)N1CCN(c2nc(-c3ccccc3)cs2)CC1	-1.1	-9.3	3.5	17.6*	0.0	2.4	7.0	10.2
O=C(/C=C/c1cccnc1)c1ccc(NC(=O)c2cccc(Br)c2)cc1	-6.0	-17.2	-5.3	8.4	-0.6	-5.9	.	.
COc1ccc(O)c(C(=O)c2coc(=N)c(C(=O)Nc3ccc(SC(F)F)cc3)c2)c1	-2.8	-22.1	5.7	20.3*	11.5	7.2	38.0*	24.5*
C=CC[C@H](CC(=O)NCCO)C(=O)N[C@H](COC(=O)[C@H](CC=C)CC(=O)OC(C)(C)C)Cc1c[nH]c2ccccc12	-6.2	3.5	-4.6	-2.6	0.4	-14.2	.	.
CC(C)N1CCc2c(sc(NC(=S)NC(=O)c3ccccc3)c2C#N)C1	-22.6	-12.9	6.8	19.2*	55.0*	-31.2	10.6	10.5
Cn1c(N)c(C(=O)CSc2nnc(C3CC3)n2-c2ccccc2)c(=O)n(C)c1=O	1.2	0.1	-3.6	0.7	2.4	-4.4	.	.
CN1CCN(c2ncnc3c2[nH]c2ccc(F)cc23)CC1	-2.1	-13.6	2.7	22.8*	-1.3	2.0	10.3	12.4
Cc1cccc2[nH]c3c(N4CCN(C(=O)c5ccco5)CC4)ncnc3c12	0.7	-20.0	-2.9	30.3*	0.2	17.8	12.0	9.1
CCOC(=O)C1CCCN(C2CC(=O)N(c3ccc(N4C(=O)CC(N5CCCC(C(=O)OCC)C5)C4=O)cc3)C2=O)C1 (stereo unspecified)	-6.0	-1.5	3.4	4.3	0.2	-8.5	.	.
CCC1CCc2c(sc3nc(SCC(=O)NCc4ccco4)n(-c4ccccc4)c(=O)c23)C1 (stereo unspecified)	3.0	1.3	-0.1	1.1	3.8	-2.0	.	.
C[C@H](NC(=O)CCCOc1ccc(Cl)cc1Cl)c1nnc2ccccn12	-3.6	3.2	-2.0	1.9	-0.2	-1.7	.	.
